Pf Dd2 inh: qHTS Primary assay for Inhibitors of Plasmodium falciparum Dd2 growth in vitro | 120,000 tested, 4.3% active | P. falciparum Dd2 growth, SYBR Green, 72 h | Potency, µM (series often up to 28.9 µM), most hits filed as inhibitors; active means well fitted inhibition curve with a large enough effect; further: nearly all actives have a fitted effect of over 65% in size
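Infected erythrocytes (Dd2, 0.3% parasitemia, 2.5% hematocrit final) are added to compound in RPMI-1640/Albumax II medium, grown 72 h at 37C in low oxygen, then lysed with saponin/Triton-X containing SYBR Green and read by fluorescence.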
Of the large screens only hits and unclear results are named; the others gave an inactive call. Shown is part of a subset that was picked to be rich in hits.

COc1cccc(-c2ccc(NC(=O)C3CCCN(Cc4cc(C(C)C)n[nH]4)C3)cc2)c1 (configuration not stated)	Pf Dd2 inh 11µM
O=Cc1ccc(-c2cccc(Cl)c2)cc1	none
COc1ccc(-c2ccc3c(N)c(C(=O)Nc4ccc(C(F)(F)F)cc4)sc3n2)cc1OC	none
CC(C)c1ccc(Nc2c(-c3ccccc3O)nc3cnccn23)cc1	Pf Dd2 inh 3.5µM
FC(F)(F)CN1C2CCC1CN(c1ccccn1)C2	none
COc1ccc(N2CC(NC(=O)C(c3ccccc3)c3ccccc3)CC2=O)cc1 (configuration not stated)	none
CCOC(=O)c1ccc(N2C(=O)c3n[nH]c(-c4cccs4)c3C2c2ccc(OC)cc2OC)cc1 (configuration not stated)	Pf Dd2 inh 11.2µM
COc1ccc(CN(C)Cc2ccc(-c3ccccc3)cc2)cc1	none
O=C(NCc1cccc(F)c1)C1CN(Cc2ccccc2)C(=O)N1 (configuration not stated)	none
Cc1ccc(S(=O)(=O)N2CCCC(Cn3c(C)nc4cccnc43)C2)cc1 (configuration not stated)	none
COc1cccc(NC(=O)Nc2ccc3nc(N4CCN(C)CC4)cc(C)c3c2)c1	Pf Dd2 inh 2.5µM
Cc1ccc(NCc2cccn2-c2nnc(N3CCC(C(=O)NCc4ccccc4C)CC3)s2)cc1	none
CCn1cc(C(=O)N2CCCC(C(=O)Nc3cccc(-c4cc5ccccc5[nH]4)c3)C2)cn1 (configuration not stated)	none
COc1ccc2cc(CN3CCC(N(C)C)C3)c(-c3cccc(C)c3)nc2c1 (configuration not stated)	Pf Dd2 inh 11.2µM
CC(C)C[C@@H](NC(=O)C1=C[C@@H](NC(=O)c2ccccc2Br)[C@@H](O)[C@H](O)C1)C(N)=O	none
Cc1cccc2nc(-c3ccc(N(C)C)cc3)c(Nc3ccc4c(c3)OCO4)n12	Pf Dd2 inh 7.9µM
Cc1cccc(C(=O)Nc2ccc3ncnc(N4CCCCC4)c3c2)c1	none
O=C(NCCc1ccccc1)c1ccc(CSc2nc3cccnc3n2Cc2ccccc2F)cc1	Pf Dd2 inh 8.9µM
c1csc(C2=NC(c3ccncc3)=Nc3ccccc3N2)c1	none
CN1CCCCCCN(C(=O)c2ccoc2)[C@H]2CCC[C@H]2C1=O	none
COC(=O)CCC(=O)N1CCOC(CCCC(C)C)C1 (configuration not stated)	none
CCCCOc1cccc(C(=O)Nc2sc3c(c2C(=O)OCC)CCCC3)c1	none
COc1ccc(C)cc1NC(=O)CCS(=O)(=O)c1ccc2c(c1)CC(=O)N2C	none
CCOC(=O)c1cccc(NC(=O)c2cc3sccc3n2Cc2ccc(Cl)cc2)c1	Pf Dd2 inh 11.2µM
CN1[C@@H](CCC(=O)NCc2ccc(F)cc2)CNC(=O)[C@@H]2[C@H]1CCN2Cc1csnn1	none
O=C(Nc1ncc(-c2ccccc2)c2c1OCC2)c1ccccc1	none
O=C(NCCn1cccn1)C1CCC(=O)N(CCCN2CCOCC2)C1 (configuration not stated)	none
CN(CCCn1cccn1)C(=O)C1C2C(=O)N(c3ccc(F)cc3)C[C@@]23C=C[C@@H]1O3 (some centres not stated)	none
CCc1noc(-c2cn(C3CCN(C(=O)Cc4ccc(F)cc4)CC3)nn2)n1	none
Cc1nc2c(c(=O)[nH]1)CCN(C(=O)c1c(C)nn(-c3ccc(F)cc3)c1C)C2	none
COCCn1c(=O)[nH]c2cc(C(=O)Nc3ccc(OC)cc3)ccc2c1=O	none
Cc1ccccc1[C@H]1C[C@@H](O)[C@@H](O)[C@@H]1NC(=O)c1ccc(C(F)(F)F)cc1	none
Cc1n[nH]c(C)c1CCc1nc2c3ccccc3nc(SCC(=O)Nc3ccc(F)cc3)n2n1	Pf Dd2 inh 8.9µM
COc1ccc(CCNC(=O)c2nnn3c2COC(c2ccc(C)cc2)C3)cc1OC (configuration not stated)	Pf Dd2 inh 8.9µM
COc1cccc(CNC(=O)C2CCCN(S(=O)(=O)c3ccc4c(ccn4C)c3)C2)c1 (configuration not stated)	none
O=C1NCCCCCCN(Cc2cccc(OC(F)(F)F)c2)[C@H]2CCC[C@@H]12	Pf Dd2 inh 7.08µM
CCN(CC)CCn1c(=N)n(CC(O)COc2ccccc2C)c2ccccc21 (configuration not stated)	Pf Dd2 inh 1.3µM
COCCn1ccnc1CN1CCn2nc(C(O)C3CC3)cc2C1 (configuration not stated)	none
CSc1nccc(-c2ccccc2CO)n1	none
C[C@@]1(O)CCN(Cc2cccc(F)c2)C[C@H]1N1CCCC1	none
COc1cc(OC)c(NC(=O)CC(c2cccs2)N2Cc3ccccc3C2=O)cc1Cl (configuration not stated)	none
Cc1c(-c2ccccc2F)[nH]c2ccc(CNC(=O)CC3CCC(=O)N3)cc12 (configuration not stated)	none
CNC(=O)[C@H]1C[C@H](Oc2cccnc2)CN1C(=O)NC(C)C	none
COc1cccc(C(=O)N2CCC(N3C[C@H](O)C[C@H]3C(=O)N3CCN(c4ncccn4)CC3)CC2)c1	none
CCCCn1cc(S(=O)(=O)c2cc(C)ccc2C)c(=O)c2cc(F)c(N3CCC(C)CC3)cc21	none
COCCn1cnc2ccc(OCc3ccc(C(F)(F)F)cc3)nc2c1=O	none
Cc1ccccc1OCC(=O)Nc1ccc2nc(SCC(=O)N3CCOCC3)sc2c1	none
Cc1ccc(N2CCN(C(=O)c3noc4c3COc3ccc(C)cc3-4)CC2)c(C)c1	none
COc1cc2c(cc1NC(=O)COc1cc(C)ccc1C)oc1ccccc12	none
COc1cccc(N2C(=O)NC(=NC3CCCC3)C23CCN(C(=O)c2ccccc2)C3)c1 (configuration not stated)	none
COc1cccc(-c2noc(CC3CCN(C(=O)c4cc(OC)c(OC)c(OC)c4)CC3)n2)c1	none
Cn1nc(C(=O)NCC(=O)N2CCCCCCNC(=O)CC2c2ccccc2)c2ccccc21 (configuration not stated)	Pf Dd2 inh 0.63µM
O=C(C1COc2ccccc2C1)N1CCc2c(ncnc2N2CCOCC2)C1 (configuration not stated)	none
COc1ccc(CCNC(=O)CCCn2c(=O)c3cccn3c3ccccc32)cc1OC	none
Cn1nccc1C(=O)NCC(=O)N1CCCCCNC(=O)CC1c1ccccc1 (configuration not stated)	none
Cc1ccc(-c2nc3sc(CCNC(=O)c4ccco4)c(C)n3n2)cc1	none
COc1cc2nc(SCC(=O)Nc3cccc(C)c3)n3nc(-c4ccccc4)nc3c2cc1OC	none
COc1cccc(C(=O)NCCn2ccn3nc(-c4ccc(C)cc4C)cc3c2=O)c1OC	none
COc1ccc(CCN2C(=O)N(c3ccccc3)C(=O)C2CC(=O)Nc2ccccc2)cc1 (configuration not stated)	none
COc1ccccc1CNC(=O)C1CC(=O)N(c2n[nH]c3ccccc23)C1 (configuration not stated)	none
Cc1cc(C)cc(Oc2coc3c(CN4CCN(C)CC4)c(O)ccc3c2=O)c1	none
CCC(CC)C(=O)NC[C@H]1O[C@@H](CC(=O)N2CCN(c3ccccc3OC)CC2)[C@H](O)[C@@H]1O	none
Cc1ccc(CNC(=O)C(C)n2c(=O)cc(C(F)(F)F)c3c(C)nn(C)c32)cc1 (configuration not stated)	none
Cc1ccccc1-c1nc(CS(=O)(=O)CC(=O)NCC(C)c2ccccc2)c(C)o1 (configuration not stated)	none
CCCOc1ccc(-c2nonc2NC(=O)c2oc3ccc(C)cc3c2C)cc1OCCC	none
Cc1cnc(CCNC(=O)c2cc(CN3CCOCC3)on2)n1CC1CC1	none
COc1cccc(NC(=O)Cn2c(=O)n(-c3ccccc3)c(=O)c3c4c(sc32)CCCC4)c1	none

Source: PubChem (National Center for Advancing Translational Sciences (NCATS))
